In PubChem BioAssay (NCI) one finds growth data, which are given here for ten compounds.

About 83,000 compounds went through this panel and 20% of them were active in at least one assay; those are over-represented in the sample as a whole.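 Cell lines were cultured in 96-well plates, exposed to a single compound concentration, and assessed for percent growth 48 hours later.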 Values without a mark were called inactive. Active and inactive are the calls of the source. How the source made its calls: active means growth percent below 10; inactive means the rest.

Test systems include NCI-H23 lung; NCI-H226 lung; NCI-H322M lung; HOP-62 NSCLC; NCI-H460 lung; HOP-92 NSCLC; NCI-H522 lung; A549/ATCC NSCLC; 786-0 renal; DU-145 prostate; K-562 leukemia; MALME-3M melanoma; MDA-MB-231 breast; RXF 393 renal; SF-268 CNS; SF-295 CNS; SF-539 CNS; UACC-257 melanoma; COLO 205 colon; M14 melanoma.
What all share (assay): NCI-60 one-dose screen, 48 h (100 = growth as untreated, 0 = no growth, -100 = all killed)
Conditions in all cases: 10 µM

For `CC1(C)N=C(N)N=C(N)N1c1cccc(Br)c1`, the growth was 20.8% in the test with NCI-H23 lung; 58.8% with NCI-H226 lung; 46.9% in the test on NCI-H322M lung; 15.4% in the test with HOP-62 NSCLC; 18.2% in the test with NCI-H460 lung; 83% with HOP-92 NSCLC. The growth in the test on NCI-H522 lung was 52.5%; in the test on A549/ATCC NSCLC, 30.6%; in the test on 786-0 renal it was 10.3%; in the test with DU-145 prostate it was 53.4%; in the test with K-562 leukemia it was 23.2%; with MALME-3M melanoma it was 68.9%. The growth is 77.6% in the test with MDA-MB-231 breast; 66.8% with RXF 393 renal; 37.2% in the test with SF-268 CNS; -8.36% (active) in the test with SF-295 CNS; 16.2% in the test with SF-539 CNS; 56% in the test on UACC-257 melanoma.
Consider `CC(C)NC(=O)OCc1c(COC(=O)NC(C)C)c(-c2ccc(Cl)c(Cl)c2)n2c1SCC2`, for which the growth in the test on NCI-H23 lung was 38.6%; in the test on NCI-H226 lung, -43.7% (active); in the test on NCI-H322M lung, 51.4%; in the test on HOP-62 NSCLC, 28.7%; in the test with NCI-H460 lung, 13.3%; with HOP-92 NSCLC, 50.8%. The growth with NCI-H522 lung was 32%; with A549/ATCC NSCLC it was 55.3%; in the test on 786-0 renal it was 19%; in the test with COLO 205 colon, 53.6%; with DU-145 prostate, 41.6%; in the test on K-562 leukemia, 34.1%. Also, the growth was 62.9% in the test on MALME-3M melanoma; 6.56% (active) with RXF 393 renal; 27.3% with SF-295 CNS; 32% with SF-539 CNS; 32.3% in the test with UACC-257 melanoma; 50.3% with M14 melanoma.
For `OCCN(CCO)C(=S)S`, the growth was 102% in the test with NCI-H23 lung; 103% in the test on NCI-H226 lung; 103% with NCI-H322M lung; 108% in the test with HOP-62 NSCLC; 112% in the test on NCI-H460 lung; 109% in the test on HOP-92 NSCLC. The growth in the test with NCI-H522 lung was 101%; in the test with A549/ATCC NSCLC, 94%; with 786-0 renal it was 101%; with COLO 205 colon, 114%; in the test on DU-145 prostate, 111%; in the test on K-562 leukemia it was 111%. Further, the growth was 95.1% in the test on MALME-3M melanoma; 113% in the test on RXF 393 renal; 101% in the test on SF-295 CNS; 106% with SF-539 CNS; 79.6% in the test with UACC-257 melanoma; 108% in the test with M14 melanoma.
Regarding `Nc1ccc(C(=O)c2ccc(N)c(Br)c2)cc1Br`, the growth was 44.4% in the test with NCI-H23 lung; 65.3% in the test on NCI-H226 lung; 65.5% in the test on NCI-H322M lung; 29.5% with HOP-62 NSCLC; -0.543% (active) in the test on NCI-H460 lung; 34.7% with HOP-92 NSCLC. Also, the growth in the test on NCI-H522 lung is -36.1% (active); in the test with A549/ATCC NSCLC, 17.9%; in the test on 786-0 renal it was 34%; in the test with COLO 205 colon, -30.6% (active); in the test with K-562 leukemia, 15.7%; in the test on MALME-3M melanoma, 78.8%. Further, the growth is 24.8% with MDA-MB-231 breast; -17.4% (active) in the test on RXF 393 renal; 17.6% in the test on SF-295 CNS; -11.2% (active) with SF-539 CNS; 67.1% with UACC-257 melanoma.
As for `CS(=O)CC1=NC(=N)N=C1CS(C)=O` (stereo unspecified), the growth was 100% in the test with NCI-H23 lung; 102% with NCI-H226 lung; 101% in the test with NCI-H322M lung; 100% in the test with HOP-62 NSCLC; 106% in the test with NCI-H460 lung; 103% with HOP-92 NSCLC. The growth in the test on NCI-H522 lung was 99.9%; with A549/ATCC NSCLC it was 97.5%; in the test with 786-0 renal, 102%; in the test with COLO 205 colon, 117%; with DU-145 prostate, 111%; with K-562 leukemia, 99.4%. The growth in the test with MALME-3M melanoma is 98%; in the test on RXF 393 renal it was 107%; in the test with SF-268 CNS, 106%; in the test on SF-295 CNS, 98.1%; with SF-539 CNS, 99.5%; in the test on UACC-257 melanoma, 86.6%. Moreover, the growth in the test with M14 melanoma was 105%.
Regarding `CCOC(=O)c1ccc(Nc2sc(C(=O)c3cccc([N+](=O)[O-])c3)c(N)c2C#N)cc1`, the growth was 34.2% in the test with NCI-H23 lung; 41% in the test with NCI-H226 lung; 55% in the test on NCI-H322M lung; 27.3% in the test on HOP-62 NSCLC; 4.75% (active) with NCI-H460 lung; 43% in the test with HOP-92 NSCLC. Also, the growth with NCI-H522 lung is 5.23% (active); with A549/ATCC NSCLC, 48.3%; in the test on 786-0 renal, 24.7%; in the test with DU-145 prostate it was 29.2%; with K-562 leukemia, 16.1%; in the test on MDA-MB-231 breast it was 45.9%. In addition, the growth with RXF 393 renal is 15.8%; with SF-268 CNS, 44.4%; in the test on SF-295 CNS, -44.3% (active); in the test with SF-539 CNS it was 1.59% (active); in the test with UACC-257 melanoma, 17.4%; in the test on M14 melanoma it was 24%.
Turning to `Nc1ccc(N)c([N+](=O)[O-])c1`, the growth with NCI-H23 lung is 103%; with NCI-H226 lung, 94.1%; with NCI-H322M lung, 101%; in the test on HOP-62 NSCLC, 111%; in the test on NCI-H460 lung, 96%; in the test with HOP-92 NSCLC it was 109%. The growth was 86.4% in the test on NCI-H522 lung; 118% in the test with 786-0 renal; 112% in the test with COLO 205 colon; 104% with DU-145 prostate; 98.7% with K-562 leukemia; 97.9% with MALME-3M melanoma. Further, the growth in the test on MDA-MB-231 breast was 80.9%; in the test with RXF 393 renal it was 107%; in the test with SF-268 CNS, 99.9%; with SF-295 CNS, 108%; in the test on SF-539 CNS, 94.9%; in the test on M14 melanoma, 112%.
In the case of `CCOC(=O)/C(=C/c1ccc(OC)cc1)N(CC)CC`, the growth was 96.3% in the test with NCI-H23 lung; 97% in the test with NCI-H226 lung; 105% with NCI-H322M lung; 103% in the test on HOP-62 NSCLC; 103% in the test with NCI-H460 lung; 81.4% in the test with HOP-92 NSCLC. The growth was 94.1% with NCI-H522 lung; 101% in the test on A549/ATCC NSCLC; 103% in the test with 786-0 renal; 102% in the test on DU-145 prostate; 102% in the test with K-562 leukemia; 108% with MALME-3M melanoma. Also, the growth was 107% with MDA-MB-231 breast; 107% with RXF 393 renal; 100% in the test on SF-268 CNS; 101% in the test on SF-295 CNS; 108% in the test with SF-539 CNS; 103% in the test with UACC-257 melanoma. Besides, the growth with M14 melanoma was 107%.
Take `Nc1ccc(CC(=O)O)c(N)c1`: the growth with NCI-H23 lung is 92.3%; in the test with NCI-H226 lung it was 92%; in the test on NCI-H322M lung it was 97.6%; in the test with HOP-62 NSCLC it was 102%; with NCI-H460 lung it was 103%; with HOP-92 NSCLC it was 94.5%. The growth was 99.3% in the test on NCI-H522 lung; 99.7% in the test on A549/ATCC NSCLC; 107% in the test on 786-0 renal; 104% with K-562 leukemia; 94.3% in the test with MALME-3M melanoma; 103% with MDA-MB-231 breast. The growth was 102% in the test on RXF 393 renal; 94% in the test with SF-268 CNS; 104% in the test on SF-295 CNS; 102% in the test on SF-539 CNS; 101% in the test with UACC-257 melanoma; 100% in the test with M14 melanoma.
As for `COC(=O)/C=C1\Sc2cc(F)ccc2NC1=O`, the growth with NCI-H23 lung is 95.7%; in the test with NCI-H226 lung, 101%; in the test with NCI-H322M lung, 100%; in the test on HOP-62 NSCLC, 96.5%; in the test with NCI-H460 lung, 112%; in the test on HOP-92 NSCLC, 82.4%. For the same compound, the growth was 107% with NCI-H522 lung; 95.7% with A549/ATCC NSCLC; 94.3% in the test with 786-0 renal; 126% in the test with DU-145 prostate; 91.2% in the test with K-562 leukemia; 102% with MALME-3M melanoma. For the same compound, the growth in the test with MDA-MB-231 breast was 107%; in the test on SF-268 CNS it was 110%; in the test on SF-295 CNS, 118%; with SF-539 CNS, 104%; in the test on UACC-257 melanoma, 91%; in the test on M14 melanoma, 93.3%.
